From PubChem BioAssay (EPA / NIEHS)
Inconclusive results are not listed. Active and inactive are the calls of the source. The calls were made as follows: active = hit-call score of the fitted dose curve at least 0.9, where 1 is the maximum; inconclusive = response in the unintended direction; inactive = score below 0.9.

experiment: ATG_M_19_TRANS: Attagene TRANS-FACTORIAL HepG2 Assay for M19 Transcription Factor (Internal Marker) (AID 2282974); conditions: HepG2 Attagene TRANS-FACTORIAL M19 internal marker reporter
Procedure: ATG_TRANS is a cell-based, multiplexed-readout assay that uses HepG2, a human liver cell line, with measurements taken at 24 hours after chemical dosing in a 24-well plate.ATG_M_19_TRANS is one of 30 assay component(s) measured or calculated from the ATG_TRANS assay. It is designed to make measurements of mRNA induction, a form of inducible reporter, as detected with fluorescence intensity signals by Reverse transcription polymerase chain reaction (RT-PCR) and Capillary electrophoresis technology.Data from the assay component ATG_M_19_TRANS was analyzed into 1 assay endpoint. This assay endpoint, ATG_M_19_TRANS, was analyzed in the positive analysis fitting direction relative to DMSO as the negative control and baseline of activity. Using a type of inducible reporter, measures of mRNA for gain-of-signal activity can be used to understand the background control at the transcription factor-level as they relate to the gene . Furthermore, this assay endpoint can be referred to as a secondary readout, because this assay has produced multiple assay endpoints where this one serves a background control function. To generalize the intended target to other relatable targets, this assay endpoint is annotated to the background measurement intended target family, where the subfamily is internal marker.
Human liver HepG2 cells are transiently transfected with multiple reporter transcription units (MRTUs) in 6-well plates using FuGene 6 reagent (Roche; 3 ml FuGene/1 mg DNA). The MRTU constructs are regulated by a cis-regulating element (promoter). […] A major difference between the CIS and TRANS system is that in CIS activities of endogenous TFs are measured, whereas the TRANS assay evaluates changes in activities of exogenous, chimeric NR-Gal4 proteins. […] At the end of 24 hour incubation, total RNA was isolated using TriZol reagent (Invitrogen). The isolated RNA is then reverse-transcribed using oligo(dT) primer and Mo-MLV reverse transcriptase (Invitrogen) with DNAse I (Ambion) treatment for 30 min. The one-tenth of the produced cDNA was amplified by PCR using Taq DNA polymerase (Invitrogen) and two reporter sequence-specific primers. The PCR products were fluorescently labeled by primer extension with 6-arboxyfluorescein (6-FAM) 5'-labeled reporter sequence-specific primer (2 min at 95 C, 20 s at 68 C and 10 min at 72 C) and these products were digested with 5U of HpaI (New England Biolabs) for 2h at 37 C. The fragments were purified using Qiaquick PCR columns (Qiagen), analyzed on an ABI 3130xL genetic analyzer (Applied Biosystems) with peak positions identified by using a set of X-rhodamine (ROX)-labeled MapMarker1000 molecular weight standards (BioVentures). The raw capillary electrophoresis data was processed using Attagraph software (Attagene).

Structure (SMILES)	outcome
CC(=O)C(C)C	inactive
CO[Si](C)(C)OC	inactive
COC(OC)(C(=O)c1ccccc1)c1ccccc1	inactive
Nc1ccc(C(=O)OCCCOC(=O)c2ccc(N)cc2)cc1	inactive
CO[Si](CCCS)(OC)OC	inactive
C=C(C)[C@@H]1CC=C(C)CC1	inactive
C/C=C/C=C/CCCCCCCO	inactive
CCCCOC(=O)CCC(C)=O	inactive
CC(C)c1ccc(O)c(C(C)C)c1	inactive
CC(C)(O)Cc1ccccc1	inactive
COCC(=O)O	inactive
CC(C)(c1ccccc1)c1ccc(Nc2ccc(C(C)(C)c3ccccc3)cc2)cc1	inactive
Nc1cccc(N)n1	inactive
Nc1ncnc2nc[nH]c12	inactive
CCCCCCCCCCCC(=O)OCC	inactive
CCc1cccc(C)c1N	inactive
CCCCCCCCCCCCCC(=O)OC(C)C	inactive
COc1ccc(C(=O)c2ccccc2)c(O)c1	inactive
CC(C)c1cc(C(C)C)cc(C(C)C)c1	inactive
c1ccc2cnccc2c1	inactive

Structure (SMILES)	outcome
O=c1c(O)c(-c2ccc(O)cc2O)oc2cc(O)cc(O)c12	inactive
[Cl][Sc]([Cl])[Cl]	inactive
CC(C)(C)NC(=O)[C@H]1CC[C@H]2[C@@H]3CC[C@H]4NC(=O)C=C[C@]4(C)[C@H]3CC[C@]12C	inactive
CC(C)(C)C1CCC(=O)CC1	inactive
CC1=CC=C(C(C)C)CC1	inactive
Nc1ccc(C(=O)O)cc1	inactive
Nc1nc(N)nc(-c2ccccc2)n1	inactive
CCC(C)C(=O)OC (stereo not given)	inactive
CC(CCC(=O)O)(c1ccc(O)cc1)c1ccc(O)cc1	inactive
CN(C)c1ccc2nc3ccc(=[N+](C)C)cc-3sc2c1	inactive
O=C(OCCc1ccccc1)c1ccccc1	inactive
COC(=O)c1ccccc1C	inactive
CC(=O)CCC1=C(C)CCCC1(C)C	inactive
Clc1cc(Cl)c(Cl)c(Cl)c1Cl	inactive
CCCCCCCO	inactive
CCOC(=O)/C=C\C(=O)OCC	inactive
CC1=CCC2CC1C2(C)C (stereo not given)	inactive
O=C(Nc1ccccc1)c1cc(Cl)ccc1O	inactive
CCCCC(C=O)CC (stereo not given)	inactive
O=C(Oc1ccccc1)c1ccccc1C(=O)Oc1ccccc1	inactive
